Hsp90 Hop PPI: changes Hsp90-Hop TPR2A binding signal, up or down. AlphaScreen TPR2A-His6 binding biotin-Hsp90 C-terminal peptide. Potency, µM (titrated, usually from 57 µM), for the others: at the top dose activity change, negative = inhibition. 0.44% of 71,000 active. AID 595; active = well fitted curve in either direction with a large enough effect; inconclusive = small, poorly fitted or top-dose-only effect, or another doubt; note: % is set by controls: 0 for no effect and ±100 for the full control effect
Tau fil binding: tau filament binding; recombinant tau filaments, thioflavin S fluorescence, 15 h; filaments grown with octadecylsulfate alongside compound; Potency, µM (top dose mostly 57.1 µM), without a hit: at the highest dose activity change, negative = inhibition; 2% of 71,000 active;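 note: % is set by controls: 0 for no effect and ±100 for the full control effect; actives lower thioflavin S fluorescence by blocking filaments or displacing dye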
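Assay mix: 1 uM His-tagged tau, 30 uM sodium octadecylsulfate, thioflavine S dye in HEPES/NaCl/DTT buffer. Compound is added prior to the inducer. Fluorescence after 15 h at 37 C.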
HEK293 cAMP cs: counter-screen for TSHR agonists: cAMP increase in parental HEK293; parental HEK293 CNG cAMP sensor, membrane potential fluorescence; Potency, µM (titrated, usually from 57.1 µM), inactives show at the highest dose activation, most hits filed as activators; 2.5% of 73,000 active; note: % of control where 0% means no effect; nearly all actives have a fitted effect of over 55% in size
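Counterscreen for endogenous-receptor signalling: CNG-channel HEK 293 cells report cAMP rise by membrane depolarization. After 60 min dye equilibration with 100 uM RO 20-1724, compounds incubated 30 min before bottom-read fluorescence at 590 nm.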
Pol III holo inh: inhibitors of bacterial DNA polymerase III holoenzyme. reconstituted DNA polymerase III holoenzyme replication, biochemical. Potency, µM (highest dose often 57.1 µM), for inactives: top-dose activity change, negative = inhibition. 0.25% of 71,000 active; note: % is set by controls: 0 for no effect and ±100 for the full control effect
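Reconstituted *E. coli* holoenzyme (0.35 nM Pol III, 1 nM beta, 154 nM SSB, 2 nM primase) was preincubated with compound for 15 min at RT. Synthesis on 1.4 nM ssM13Gori ran 35 min, then was stopped with PicoGreen/EDTA and read as dsDNA fluorescence.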
TSHR agonist: activates the human thyroid stimulating hormone receptor | P16473 | HEK293-CNG-TSHR cells (CNG channel as cAMP sensor), membrane potential dye, cAMP | Potency, µM (series often up to 57.1 µM), for the others: top-dose activation, most hits filed as activators | 0.48% of 73,000 active | AID 926; active = well fitted activation curve with a large enough effect in the main read-out, with a control signal flat, not every such curve was filed as active; inconclusive = small, poorly fitted or top-dose-only effect, or a change in a side signal; inactive = no such curve, though single readings can be large or run the other way; % of control where 0% means no effect;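 note: the control signal comes from parental cells without the receptor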
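cAMP rise detected as CNG-channel membrane depolarization by fluorescent dye (emission 590 nm), 30 min after compound, following 60 min dye loading containing 100 uM RO 20-1724 at room temperature. Cells: TSHR/CNG HEK 293, with parental CNG HEK 293 as control.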
* hit, by the source's call; u = inconclusive; x = not tested or not shown; ! = a repeat was not active; [ ] = dose if it differs, or a comment. The list is not random: actives were taken first. Their share in the collection is about 5.1%. Unless noted, calls come from the whole dose curve; as a rule, active = well fitted curve in the direction sought with a large enough effect; inconclusive = small, poorly fitted or top-dose-only effect, or another doubt; inactive = no such curve, though single readings can be large; an effect the other way counts as inactive or inconclusive. Potency is the fitted concentration of half-maximal effect.

SMILES | Hsp90 Hop PPI | Tau fil binding | HEK293 cAMP cs | Pol III holo inh | TSHR agonist
Cc1cc(NC(=O)COC(=O)c2c(C)nn(Cc3ccccc3Cl)c2Cl)no1 | u | 129.8% | u | -8.5% | u
Clc1ccc(C(c2ccc(Cl)cc2)C(Cl)Cl)cc1 | 31.6µM* | -5.7% | u | 2.1% | u
C[C@@H]1O[C@H]1P(=O)(O)O | -8.7% | -4.4% | u | 3.9% | u
COc1cc2c(cc1O)C[C@H]1c3c(cc(OC)c(O)c3-2)CCN1C | -11.1% | 39.8µM* | -3.1% | -10.5% | -4.6%
CCCCc1ccc(C(=O)O)nc1 | 2.51µM* | u | u | 0.6% | u
CN1CCCC2(CCN(C(=O)c3ccncc3)CC2)C1 | -8.0% | 4.1% | 10µM* | -6.1% | u
O=c1cccc2n1C[C@@H]1C[C@H]2CN2CCCC[C@H]12 | 0.4% | 31.6µM* | -10.5% | -2.2% | -8.1%
C=C(C)[C@H]1[C@H]2OC(=O)[C@@H]1[C@]1(O)C[C@H]3O[C@]34C(=O)O[C@H]2[C@]14C | u | 31.6µM* | 5.7% | -2.6% | -2.3%
COC(=O)[C@@H]1C[C@@]1(C)[C@@H](NP(=O)(c1ccccc1)c1ccccc1)c1ccccc1 | -1.0% | 0.9% | 1.26µM* | -1.3% | u
COc1cc2c(cc1OC)[C@]13CC[N@+]4(C)CC5=CCO[C@H]6CC(=O)N2[C@@H]1[C@@H]6[C@@H]5C[C@]34O | 0.9%[11 µM] | -3.8%[11.4 µM] | 3.4%[11.4 µM] | -10.7%[11.4 µM] | 0.1%[11.4 µM]
Cc1nn(Cc2ccccc2Cl)c(Cl)c1C(=O)OCC(=O)NCc1ccco1 | -4.1% | 23.1% | 25.1µM* | -1.2% | u
Oc1ccc2c3c1O[C@@H]1[C@@H](O)CC[C@]4(O)[C@H](C2)N(CC2CCC2)CC[C@@]314 | -5.6% | -8.8% | 12.6% | -7.3% | 19.3%
O=C(C[C@H](c1ccccc1)c1c(O)c2ccccc2oc1=O)c1ccccc1 | -1.1%[11 µM] | 3.6%[11.4 µM] | 12.3%[11.4 µM] | -13.1%[11.4 µM] | 2.2%[11.4 µM]
CC1(C)N=C(N)N=C(N)N1c1cccc(C(=O)Nc2ccc(S(=O)(=O)F)cc2)c1 | -1.5%[11 µM] | 0.0%[11.4 µM] | 3.5%[11.4 µM] | -4.2%[11.4 µM] | 4.0%[11.4 µM]
CC(C)(C)[C@@]1(O)C[C@@H]2OC(=O)C[C@@]23C(=O)O[C@H]2OC(=O)[C@@H](O)[C@]231 | 1.0% | u | -2.2% | -3.0% | -2.6%
CN(N=O)c1cc(O)ccc1O | u | u | -7.2% | 3.16µM* | -10.9%
CN(C)Cc1c[nH]c2ccccc12 | -8.8% | u | -1.1% | -6.7% | 15.8µM*!
COc1ccc2c(c1)c(CCN1CCOCC1)c(C)n2C(=O)c1cccc(Cl)c1Cl | x | x | 10µM* | x | u
CC(NS(=O)(=O)c1ccc(CCC(=O)N2CCN(C)CC2)cc1)c1ccccc1 (configuration not stated) | -4.5% | -11.3% | 3.98µM* | -1.0% | u
N[C@H](Cn1oc(=O)[nH]c1=O)C(=O)O | -8.7% | -9.3% | 10.5% | -1.7% | 8.1%
CN(C)c1ccc2c(c1)N=C(c1ccco1)OP2(=S)N1CCOCC1 (configuration not stated) | -6.1% | -19.6% | 25.2% | -5.6% | 15.8µM*
CO[C@@H](C)[C@](O)(C(=O)OC1=CCN2CC[C@H](O)[C@H]12)C(C)C | -7.4% | u | 9.0% | -2.1% | -2.0%
CC(C)[C@@]1(NC(=O)[C@@H]2C=C3c4cccc5[nH]cc(c45)C[C@@H]3N(C)C2)O[C@]2(O)[C@H]3CCCN3C(=O)[C@H](Cc3ccccc3)N2C1=O | -28.5% | 434.3% | -11.5% | 0.4% | -6.4%
c1ccc(Nc2ccc(Nc3ccccc3)cc2)cc1 | u | 12.6µM* | -54.3% | -5.2% | u
C[n+]1c(/C=C\c2ccc(O)c3ncccc23)[se]c2ccccc21 | 3.16µM* | u | -12.9%[11.4 µM] | -8.3%[11.4 µM] | -4.7%[11.4 µM]
C1C[C@@H]2CN(CCCN3CCOCC3)[C@@H](C1)O2 | -3.7%[11 µM] | 8.6%[11.4 µM] | 7.4%[11.4 µM] | -4.0%[11.4 µM] | -0.7%[11.4 µM]
CC(C)(C)c1cc(C#N)cc(Br)c1OP(=O)(Oc1c(Br)cc(C#N)cc1C(C)(C)C)c1ccccc1 | -4.3%[11 µM] | 3.7%[11.4 µM] | -0.4%[11.4 µM] | -9.7%[11.4 µM] | 8.5%[11.4 µM]
COc1ccc(C=O)cc1 | 3.7% | 4.0% | u | -8.3% | u
C[C@@]12CC[C@H]3[C@@H](CCC4=CC(=O)CC[C@]43C)[C@H]1CCC2=O | -3.5% | -1.9% | u | 0.7% | u
O=Nc1ccc(Nc2ccccc2)cc1 | -11.1% | 31.6µM* | -21.2% | 1.3% | u
